Data from the supplement of paper PMC5919970.
Over roughly 2,000 compounds, “fractional viability relative to vehicle” has its median near 0.91; the lowest 2% begin near 0.045. The entries come from a sample that favours the lowest values as a whole.

System: TYKNU
Assay: fractional viability relative to vehicle; TYKNU is a high-grade serous ovarian cancer line; higher = less growth inhibition
Conditions: 72 h
Summary of the method: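 TYKNU control cells or lentiCRISPRv2 knockout derivatives were seeded at 500 cells per well into drug-stamped 384-well plates holding a ~2100-compound library at 2 or 10 μM, in duplicate. Cells were grown at 37 °C in 5% CO2 in RPMI 1640 with 10% FBS, and drug treatment lasted 72 h. Viability was read by Cell Titer Glo luminescence. Duplicate treatment wells were averaged and normalised to duplicate control wells from the same plate position.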

[1] = 2uM, genotype: DNM1L knockout (sgDNM1L #1)
[2] = 2uM, genotype: sgCTRLA1 (non-targeting control)
[3] = 10uM, genotype: DNM1L knockout (sgDNM1L #1)
[4] = 10uM, genotype: sgCTRLA1 (non-targeting control)

SMILES | fractional viability [1] | fractional viability [2] | fractional viability [3] | fractional viability [4]
Nc1nc(Nc2ccc3c(c2)CCC(N2CCCC2)CC3)nn1-c1cc2c(nn1)-c1ccccc1CCC2 (configuration not stated) | 0.343 | 0.242 | 0.0232 | 0.0259
CNC[C@@H](O)c1ccc(O)c(O)c1 [L-Adrenaline] | 0.842 | 1 | 0.784 | 0.91
CC(C)Oc1ccc(C(=O)N[C@H](CNC(=O)CN(C)C)Cc2ccc(-c3cn4cccc([C@H](C)O)c4n3)cc2)cc1Cl | 0.413 | 0.508 | 0.29 | 0.438
Clc1cccc(-c2nnnn2Cc2cccnc2)c1Cl | 0.755 | 0.927 | 0.755 | 0.73
CS(=O)(=O)Nc1ccc([N+](=O)[O-])cc1Oc1ccccc1 [Nimesulide] | 0.973 | 1.1 | 0.922 | 1.01
O=[N+]([O-])c1ccc2c(c1)S(=O)(=O)C=C2 [Stattic] | 0.0799 | 0.101 | 0.0327 | 0.0222
O=C(O)c1cc(=O)[nH]c(=O)[nH]1 [Orotic acid (6-Carboxyuracil)] | 0.916 | 1.04 | 1.02 | 1.12
COc1ccc([C@]2(C#N)CC[C@@H](C(=O)O)CC2)cc1OC1CCCC1 [Cilomilast] | 0.977 | 1.1 | 0.843 | 1.15
CCc1c(Cl)c(O)c(Cl)c(O)c1C(=O)O[C@H]1[C@H](O)[C@H](OC)[C@H](OC/C2=C\C=C\C[C@H](O)/C(C)=C/[C@H](CC)[C@@H](O[C@@H]3OC(C)(C)[C@@H](OC(=O)C(C)C)[C@H](O)[C@@H]3O)/C(C)=C/C(C)=C/C[C@@H]([C@@H](C)O)OC2=O)O[C@@H]1C [Fidaxomicin] | 0.741 | 0.893 | 0.494 | 0.0966
C[C@H]1O[C@@H](O[C@H]2[C@@H](O)C[C@H](O[C@H]3[C@@H](O)C[C@H](O[C@H]4CC[C@@]5(C)[C@H](CC[C@@H]6[C@@H]5C[C@@H](O)[C@]5(C)[C@@H](C7=CC(=O)OC7)CC[C@]65O)C4)O[C@@H]3C)O[C@@H]2C)C[C@H](O)[C@@H]1O [Digoxin] | 0.0546 | 0.0452 | 0.032 | 0.0309
CCS(=O)(=O)N1CCC([C@@H](C)n2c(C)c(C(=O)NCc3c(OC)cc(C)[nH]c3=O)c3ccccc32)CC1 | 0.746 | 0.93 | 0.908 | 0.836
NC(=O)NO [Hydroxyurea] | 0.92 | 1.14 | 0.948 | 1.16
CC(C)c1cnn2c(NCc3ccccc3)cc(NCCCCCCN)nc12 | 1.09 | 1.13 | 0.83 | 0.972
O=C(O)CCNC(=O)c1ccccc1 [Betamipron] | 0.922 | 1.11 | 0.923 | 0.986
CN(NC(=O)CC(=O)NN(C)C(=S)c1ccccc1)C(=S)c1ccccc1 [Elesclomol (STA-4783)] | 0.0609 | 0.0221 | 0.0751 | 0.0222
O=C(O)c1ccccc1 [Benzoic Acid] | 0.793 | 0.98 | 0.581 | 0.958
O=CN1CC/C(=C/c2ccc3c(c2)OCO3)C1=O | 0.723 | 0.973 | 0.78 | 0.692
OC[C@H]1O[C@@H](OCCc2ccc(O)cc2)[C@H](O)[C@@H](O)[C@@H]1O [Salidroside] | 0.968 | 1.14 | 0.842 | 1.07
O=C(c1cc(Cc2n[nH]c(=O)c3ccccc23)ccc1F)N1CCN(C(=O)C2CC2)CC1 | 0.967 | 1.06 | 0.727 | 1.02
CCN1CCN(Cc2ccc(Nc3ncc(F)c(-c4cc(F)c5nc(C)n(C(C)C)c5c4)n3)nc2)CC1 | 0.289 | 0.473 | 0.0303 | 0.0236
C[N+](C)(C)C[C@H](O)CC(=O)[O-] [L-carnitine] | 1.12 | 1.14 | 0.8 | 1.07
Cc1nnc(C(=O)NC(C)(C)c2nc(C(=O)NCc3ccc(F)cc3)c(O)c(=O)n2C)o1 [Raltegravir (MK-0518)] | 0.979 | 1.07 | 0.879 | 1.06
CN(C)C(=S)NN=C(c1ccccn1)c1ccccn1 | 0.177 | 0.132 | 0.255 | 0.107
Clc1ccc(NN=C(c2ccccc2)c2ccccn2)nc1 | 0.116 | 0.0468 | 0.0355 | 0.0108
O=C(Nc1cccc(Cl)c1)c1ccccn1 | 1.06 | 1.05 | 0.971 | 1.12
CCC[S+]([O-])c1ccc2[nH]c(NC(=O)OC)nc2c1 (configuration not stated) [Albendazole Oxide] | 1.04 | 0.909 | 0.505 | 0.562
CC1(C)CC(=O)c2c(C(F)(F)F)nn(-c3ccc(C(N)=O)c(N[C@H]4CC[C@H](OC(=O)CN)CC4)c3)c2C1 | 0.976 | 1.16 | 0.981 | 1.09
CC[C@H](NC(=O)[C@H](C)NC)C(=O)N1C[C@@H](O)C[C@H]1Cc1c(-c2[nH]c3cc(F)ccc3c2C[C@@H]2C[C@H](O)CN2C(=O)[C@H](CC)NC(=O)[C@H](C)NC)[nH]c2cc(F)ccc12 [Birinapant] | 0.772 | 1.15 | 0.653 | 0.949
